Results: the supplement of paper PMC10849652
Of roughly 8,800 targets only a part is listed; those with a hit were picked by preference. About 0.5% of all pairs of compound and target were hits. Unmarked numbers belong to inactive results.

Assays:
Experiment in all cases: log2 fold change, soluble protein after heating vs DMSO (PISA); higher = thermal stabilisation; K562 lysate, 10 uM; active = over 0.2 and 3.5 SD of the protein, either way, in both replicates (recomputed)
alvocidib = compound: CN1CC[C@H](c2c(O)cc(O)c3c(=O)cc(-c4ccccc4Cl)oc23)[C@H](O)C1 [alvocidib]
Method in brief: (§1)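 Log-two fold change in thermal stability relative to solvent controls is reported from duplicates. For each sample, crude K562 extract from dounce-homogenised pellets in PBS pH 7.4 with 1 mM MgCl2, at 1 mg/mL protein, was treated with 10 μM compound for 30 min. Aliquots heated for 3 min across 48°C-58°C were pooled, brought to 0.5% NP-40 at 4°C and cleared at 21,000xg for 90 min. The supernatant was quantified by TMTpro 16plex LC-MS/MS with channel sums equalised.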

Tubastatin A = compound: CN1CCc2c(c3ccccc3n2Cc2ccc(C(=O)NO)cc2)C1 [Tubastatin A]
Method in brief: as §1

[1] = compound: CNC(=O)C1=CC=CC=C1NC2=NC(=NC=C2Cl)NC3=C(C=C(C=C3)N4CCOCC4)OC
Method in brief: as §1

defactinib = compound: CNC(=O)c1ccc(Nc2ncc(C(F)(F)F)c(NCc3nccnc3N(C)S(C)(=O)=O)n2)cc1 [defactinib]
Method in brief: as §1

[2] = compound: CNc1nc(-c2ccc3c(N)n[nH]c3c2)cc(N2C[C@@H](C(=O)NC3CCCCC3)CC[C@H]2C)n1
Method in brief: as §1

encorafenib = compound: COC(=O)N[C@@H](C)CNc1nccc(-c2cn(C(C)C)nc2-c2cc(Cl)cc(NS(C)(=O)=O)c2F)n1 [encorafenib]
Method in brief: as §1

[3] = compound: COC(=O)[C@H](CCSC)NC(=O)C1=C(C=C(C=C1)NC[C@H](CS)N)C2=CC=CC=C2
Method in brief: as §1

alisertib = compound: COc1cc(Nc2ncc3c(n2)-c2ccc(Cl)cc2C(c2c(F)cccc2OC)=NC3)ccc1C(=O)O [alisertib]
Method in brief: as §1

[4] = compound: COc1cc2nc(-c3cc(F)ccc3O)nc(N[C@@H]3CNC[C@H]3C(C)(C)O)c2cc1OC
Method in brief: as §1

gefitinib = compound: COc1cc2ncnc(Nc3ccc(F)c(Cl)c3)c2cc1OCCCN1CCOCC1 [gefitinib]
Method in brief: as §1

lapatinib = compound: CS(=O)(=O)CCNCc1ccc(-c2ccc3ncnc(Nc4ccc(OCc5cccc(F)c5)c(Cl)c4)c3c2)o1 [lapatinib]
Method in brief: as §1

pictilisib = compound: CS(=O)(=O)N1CCN(Cc2cc3nc(-c4cccc5[nH]ncc45)nc(N4CCOCC4)c3s2)CC1 [pictilisib]
Method in brief: as §1

crizotinib = compound: C[C@@H](Oc1cc(-c2cnn(C3CCNCC3)c2)cnc1N)c1c(Cl)ccc(F)c1Cl [crizotinib]
Method in brief: as §1

[5] = compound: C[C@H](C1=CC=C(C=C1)C(=O)NC2=C3C=CNC3=NC=C2)N
Method in brief: as §1

duvelisib = compound: C[C@H](Nc1ncnc2nc[nH]c12)c1cc2cccc(Cl)c2c(=O)n1-c1ccccc1 [duvelisib]
Method in brief: as §1

gandotinib = compound: Cc1cc(Nc2cc(CN3CCOCC3)c3nc(C)c(Cc4ccc(Cl)cc4F)n3n2)n[nH]1 [gandotinib]
Method in brief: as §1

tozasertib = compound: Cc1cc(Nc2cc(N3CCN(C)CC3)nc(Sc3ccc(NC(=O)C4CC4)cc3)n2)n[nH]1 [tozasertib]
Method in brief: as §1

doramapimod = compound: Cc1ccc(-n2nc(C(C)(C)C)cc2NC(=O)Nc2ccc(OCCN3CCOCC3)c3ccccc23)cc1 [doramapimod]
Method in brief: as §1

bafetinib = compound: Cc1ccc(NC(=O)c2ccc(CN3CC[C@H](N(C)C)C3)c(C(F)(F)F)c2)cc1Nc1nccc(-c2cncnc2)n1 [bafetinib]
Method in brief: as §1

[6] = compound: Cc1cccc(CC(=O)N2CCc3c2ccc(-c2cn(C)c4ncnc(N)c24)c3F)n1
Method in brief: as §1

Sequence of UniProt Q9NY27 (Q9NY27 whole entry, looked up): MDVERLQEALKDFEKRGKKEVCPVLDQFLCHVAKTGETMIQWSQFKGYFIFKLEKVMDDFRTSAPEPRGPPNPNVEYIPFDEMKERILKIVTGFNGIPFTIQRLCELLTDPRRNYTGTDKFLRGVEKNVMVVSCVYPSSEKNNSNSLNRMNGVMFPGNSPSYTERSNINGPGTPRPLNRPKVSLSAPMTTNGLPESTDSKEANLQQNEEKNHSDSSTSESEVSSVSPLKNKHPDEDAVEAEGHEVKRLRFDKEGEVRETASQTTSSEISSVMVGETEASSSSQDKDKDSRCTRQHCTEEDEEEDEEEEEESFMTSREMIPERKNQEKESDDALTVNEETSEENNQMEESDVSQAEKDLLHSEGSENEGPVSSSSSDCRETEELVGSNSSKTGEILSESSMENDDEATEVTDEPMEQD
Sequence of UniProt Q13362 (Q13362 whole entry, looked up): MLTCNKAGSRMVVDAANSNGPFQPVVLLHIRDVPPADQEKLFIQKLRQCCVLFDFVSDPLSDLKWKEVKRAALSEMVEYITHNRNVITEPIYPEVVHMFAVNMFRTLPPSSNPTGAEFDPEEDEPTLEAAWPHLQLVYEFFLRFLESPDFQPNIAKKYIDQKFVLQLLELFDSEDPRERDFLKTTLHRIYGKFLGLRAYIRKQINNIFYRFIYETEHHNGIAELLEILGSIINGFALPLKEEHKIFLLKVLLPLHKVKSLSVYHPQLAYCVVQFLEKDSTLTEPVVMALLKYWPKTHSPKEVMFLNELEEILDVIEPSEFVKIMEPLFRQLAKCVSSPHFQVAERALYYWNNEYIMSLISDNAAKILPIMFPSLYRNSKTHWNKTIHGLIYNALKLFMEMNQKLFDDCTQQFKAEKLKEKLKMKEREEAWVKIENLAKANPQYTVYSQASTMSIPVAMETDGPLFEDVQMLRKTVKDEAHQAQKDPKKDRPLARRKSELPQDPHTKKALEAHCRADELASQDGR
Sequence of UniProt P35236 (P35236 whole entry, looked up): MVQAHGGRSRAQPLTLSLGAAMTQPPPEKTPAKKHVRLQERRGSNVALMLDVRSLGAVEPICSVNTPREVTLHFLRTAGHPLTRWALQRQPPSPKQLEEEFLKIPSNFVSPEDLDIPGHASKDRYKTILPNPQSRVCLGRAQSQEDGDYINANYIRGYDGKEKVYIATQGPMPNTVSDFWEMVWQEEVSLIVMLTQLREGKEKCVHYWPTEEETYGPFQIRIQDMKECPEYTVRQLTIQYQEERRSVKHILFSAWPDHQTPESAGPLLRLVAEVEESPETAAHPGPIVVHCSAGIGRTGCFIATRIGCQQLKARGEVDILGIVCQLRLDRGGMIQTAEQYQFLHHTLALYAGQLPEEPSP
Sequence of UniProt O95336 (O95336 whole entry, looked up): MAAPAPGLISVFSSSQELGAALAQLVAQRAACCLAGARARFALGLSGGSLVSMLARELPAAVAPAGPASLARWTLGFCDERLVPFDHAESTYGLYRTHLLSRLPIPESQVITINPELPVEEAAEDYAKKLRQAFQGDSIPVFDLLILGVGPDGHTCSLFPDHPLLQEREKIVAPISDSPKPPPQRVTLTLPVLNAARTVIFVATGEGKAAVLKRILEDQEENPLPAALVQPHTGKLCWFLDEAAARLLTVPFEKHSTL
Sequence of UniProt Q9H3S7 (Q9H3S7 whole entry, looked up): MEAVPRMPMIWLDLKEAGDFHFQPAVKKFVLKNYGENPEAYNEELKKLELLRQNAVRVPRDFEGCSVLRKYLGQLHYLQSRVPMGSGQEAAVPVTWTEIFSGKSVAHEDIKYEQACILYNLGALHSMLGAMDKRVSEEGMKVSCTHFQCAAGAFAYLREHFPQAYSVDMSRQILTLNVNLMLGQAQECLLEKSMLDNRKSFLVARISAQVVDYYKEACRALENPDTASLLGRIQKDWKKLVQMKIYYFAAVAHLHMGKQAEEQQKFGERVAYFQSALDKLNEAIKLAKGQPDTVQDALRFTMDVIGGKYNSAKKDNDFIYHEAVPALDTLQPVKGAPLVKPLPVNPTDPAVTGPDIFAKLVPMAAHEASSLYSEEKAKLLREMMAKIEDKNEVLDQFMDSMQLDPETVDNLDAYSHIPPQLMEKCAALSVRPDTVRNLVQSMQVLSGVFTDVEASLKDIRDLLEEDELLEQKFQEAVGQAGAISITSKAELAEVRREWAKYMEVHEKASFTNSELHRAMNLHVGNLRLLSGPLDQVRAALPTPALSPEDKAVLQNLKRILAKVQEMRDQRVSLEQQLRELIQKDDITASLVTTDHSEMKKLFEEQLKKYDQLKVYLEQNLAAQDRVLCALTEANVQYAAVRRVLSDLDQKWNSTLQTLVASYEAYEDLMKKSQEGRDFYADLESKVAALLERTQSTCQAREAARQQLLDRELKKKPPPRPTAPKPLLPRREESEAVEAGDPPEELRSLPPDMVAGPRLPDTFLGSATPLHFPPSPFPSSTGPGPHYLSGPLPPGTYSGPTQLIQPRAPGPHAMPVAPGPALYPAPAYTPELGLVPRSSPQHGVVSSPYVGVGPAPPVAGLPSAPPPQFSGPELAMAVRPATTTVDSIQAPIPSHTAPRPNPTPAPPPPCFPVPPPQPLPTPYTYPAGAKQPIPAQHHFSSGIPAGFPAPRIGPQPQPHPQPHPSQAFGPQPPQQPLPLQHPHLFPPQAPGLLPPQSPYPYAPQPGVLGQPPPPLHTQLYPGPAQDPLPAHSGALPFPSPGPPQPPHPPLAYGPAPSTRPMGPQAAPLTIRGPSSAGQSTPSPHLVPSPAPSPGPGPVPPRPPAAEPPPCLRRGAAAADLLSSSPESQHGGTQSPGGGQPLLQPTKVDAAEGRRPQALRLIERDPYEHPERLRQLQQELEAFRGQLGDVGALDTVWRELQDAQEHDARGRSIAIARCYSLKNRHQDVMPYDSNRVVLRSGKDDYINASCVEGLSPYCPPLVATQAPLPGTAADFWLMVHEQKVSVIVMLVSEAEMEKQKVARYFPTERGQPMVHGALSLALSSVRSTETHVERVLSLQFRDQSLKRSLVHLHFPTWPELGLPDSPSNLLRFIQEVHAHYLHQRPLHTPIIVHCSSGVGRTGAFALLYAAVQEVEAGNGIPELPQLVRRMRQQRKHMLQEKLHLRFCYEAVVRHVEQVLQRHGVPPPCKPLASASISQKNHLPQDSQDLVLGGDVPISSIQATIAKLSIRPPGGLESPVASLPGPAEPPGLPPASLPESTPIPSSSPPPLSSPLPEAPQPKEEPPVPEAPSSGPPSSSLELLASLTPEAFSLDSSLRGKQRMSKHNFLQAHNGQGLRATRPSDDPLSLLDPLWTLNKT
Sequence of UniProt O94913 (O94913 whole entry, looked up): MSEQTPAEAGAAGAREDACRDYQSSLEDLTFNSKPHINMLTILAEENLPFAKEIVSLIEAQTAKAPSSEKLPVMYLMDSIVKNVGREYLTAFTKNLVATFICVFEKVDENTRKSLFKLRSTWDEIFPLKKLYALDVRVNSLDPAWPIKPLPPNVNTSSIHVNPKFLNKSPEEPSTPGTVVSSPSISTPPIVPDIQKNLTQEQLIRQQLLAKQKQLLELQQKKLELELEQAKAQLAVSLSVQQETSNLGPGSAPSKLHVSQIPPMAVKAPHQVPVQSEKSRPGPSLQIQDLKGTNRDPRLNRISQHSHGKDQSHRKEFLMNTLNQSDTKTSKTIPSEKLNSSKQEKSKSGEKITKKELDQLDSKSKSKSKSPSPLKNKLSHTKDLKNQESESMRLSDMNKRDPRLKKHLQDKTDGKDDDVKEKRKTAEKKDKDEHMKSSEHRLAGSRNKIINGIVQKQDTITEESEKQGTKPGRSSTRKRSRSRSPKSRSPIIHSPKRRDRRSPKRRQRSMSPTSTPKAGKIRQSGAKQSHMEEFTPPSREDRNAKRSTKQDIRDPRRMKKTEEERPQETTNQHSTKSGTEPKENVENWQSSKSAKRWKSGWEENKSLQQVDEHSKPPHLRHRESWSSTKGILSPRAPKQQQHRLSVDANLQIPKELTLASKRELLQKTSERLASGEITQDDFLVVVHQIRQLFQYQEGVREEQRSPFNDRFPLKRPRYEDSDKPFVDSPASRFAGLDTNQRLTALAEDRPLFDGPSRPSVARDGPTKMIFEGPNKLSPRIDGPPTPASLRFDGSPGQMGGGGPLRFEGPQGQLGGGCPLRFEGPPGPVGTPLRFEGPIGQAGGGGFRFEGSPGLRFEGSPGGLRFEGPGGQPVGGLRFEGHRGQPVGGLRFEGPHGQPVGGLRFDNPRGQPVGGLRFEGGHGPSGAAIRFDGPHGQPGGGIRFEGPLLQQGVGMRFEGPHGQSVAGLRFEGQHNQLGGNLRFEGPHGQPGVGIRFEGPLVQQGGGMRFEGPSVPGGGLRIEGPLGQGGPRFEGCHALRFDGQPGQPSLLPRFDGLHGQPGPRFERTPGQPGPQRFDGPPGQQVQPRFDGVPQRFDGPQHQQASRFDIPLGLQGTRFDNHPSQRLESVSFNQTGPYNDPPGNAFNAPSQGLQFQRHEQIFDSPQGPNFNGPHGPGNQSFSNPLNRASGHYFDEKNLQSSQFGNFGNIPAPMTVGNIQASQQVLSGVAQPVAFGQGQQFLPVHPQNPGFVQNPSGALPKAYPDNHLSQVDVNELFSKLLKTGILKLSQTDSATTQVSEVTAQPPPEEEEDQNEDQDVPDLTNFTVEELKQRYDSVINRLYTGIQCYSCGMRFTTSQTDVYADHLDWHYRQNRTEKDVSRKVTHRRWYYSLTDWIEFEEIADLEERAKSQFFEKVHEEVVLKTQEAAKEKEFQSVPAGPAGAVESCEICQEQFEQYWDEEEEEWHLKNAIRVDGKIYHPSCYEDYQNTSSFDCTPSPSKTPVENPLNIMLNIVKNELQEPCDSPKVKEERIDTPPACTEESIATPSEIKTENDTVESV
Sequence of UniProt O75569 (O75569 whole entry, looked up): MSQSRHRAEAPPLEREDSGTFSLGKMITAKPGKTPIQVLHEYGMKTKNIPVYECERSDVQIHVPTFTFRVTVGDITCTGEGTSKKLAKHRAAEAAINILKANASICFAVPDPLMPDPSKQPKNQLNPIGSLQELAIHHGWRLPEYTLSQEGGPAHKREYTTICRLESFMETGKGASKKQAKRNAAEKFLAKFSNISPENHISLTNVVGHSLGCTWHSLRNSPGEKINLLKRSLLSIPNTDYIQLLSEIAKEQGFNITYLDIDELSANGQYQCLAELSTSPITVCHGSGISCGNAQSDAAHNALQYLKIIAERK

Row | Target | log2 fold change (alvocidib) | log2 fold change (Tubastatin A) | log2 fold change [1] | log2 fold change (defactinib) | log2 fold change [2] | log2 fold change (encorafenib) | log2 fold change [3] | log2 fold change (alisertib) | log2 fold change [4] | log2 fold change (gefitinib) | log2 fold change (lapatinib) | log2 fold change (pictilisib) | log2 fold change (crizotinib) | log2 fold change [5] | log2 fold change (duvelisib) | log2 fold change (gandotinib) | log2 fold change (tozasertib) | log2 fold change (doramapimod) | log2 fold change (bafetinib) | log2 fold change [6]
1 | PRPH isoform 2 (UniProt P41219) | 0.062 | 0.021 | -0.049 | -0.081 | -0.133 | -0.023 | -0.178 | -0.012 | -0.028 | 0.014 | 0.082 | 0.131 | 0.05 | 0.03 | 0.051 | -0.08 | 0.096 | -0.015 | 0.025 | 0.001
2 | POLR2G (UniProt P62487) | -0.034 | 0.012 | 0.038 | 0.027 | 0.019 | 0.007 | -0.032 | 0.016 | 0.017 | -0.01 | -0.001 | -0.048 | 0.016 | -0.04 | 0.03 | -0.002 | -0.04 | -0.011 | 0.004 | -0.006
3 | PRKRA (UniProt O75569) | 0.024 | -0.254 | 0.028 | 0.02 | -0.009 | -0.001 | 0.146 | -0.019 | -0.004 | -0.006 | 0.01 | -0.003 | -0.021 | -0.017 | 0 | -0.094 | -0.005 | -0.01 | -0.003 | 0.032
4 | PREP (UniProt P48147) | 0.018 | -0.021 | 0.018 | 0.005 | -0.019 | -0.024 | 0.361 (active) | -0.011 | 0.013 | -0.012 | -0.024 | -0.013 | -0.016 | 0.009 | 0.043 | -0.042 | -0.012 | -0.001 | -0.004 | -0.01
5 | PPP4R2 (UniProt Q9NY27) | 0.021 | 0.013 | 0.018 | 0.015 | 0.014 | 0.025 | -0.014 | -0.058 | -0.002 | -0.01 | 0.057 | -0.003 | 0.023 | 0.159 | 0.003 | -0.011 | -0.007 | -0.022 | 0.021 | -0.048
6 | PPP2R5C isoform 5 (UniProt Q13362) | 0.016 | -0.018 | 0.012 | 0.029 | -0.048 | 0.029 | -0.039 | 0.002 | -0.014 | 0.004 | -0.03 | 0.01 | 0.004 | 0.069 | 0.02 | -0.08 | 0.054 | -0.005 | -0.001 | -0.036
7 | PWP1 (UniProt Q13610) | 0.063 | -0.017 | -0.012 | 0.002 | -0.046 | 0.046 | -0.013 | -0.014 | 0.008 | -0.017 | 0.041 | -0.001 | 0.003 | 0.488 (active) | 0.055 | -0.052 | 0 | -0.125 | 0.032 | -0.084
8 | PLIN2 (UniProt Q99541) | -0.008 | -0.107 | -0.014 | 0.049 | 0.002 | 0.061 | -0.107 | 0.044 | -0.071 | 0.104 | -0.009 | -0.041 | -0.038 | 0.023 | 0.014 | -0.254 (active) | 0.096 | -0.003 | -0.067 | 0.011
9 | PTPN2 (UniProt P17706) | -0.036 | -0.115 | 0.049 | -0.008 | 0.005 | -0.035 | 0.053 | 0.052 | -0.006 | -0.006 | -0.016 | -0.01 | -0.074 | -0.084 | -0.042 | -0.013 | -0.037 | -0.012 | -0.077 | 0.071
10 | PCBD2 (UniProt Q9H0N5) | -0.124 | 0.012 | 0.01 | -0.045 | -0.059 | -0.008 | -0.039 | 0.058 | 0.031 | 0.071 | -0.014 | -0.009 | -0.051 | -0.228 (active) | 0.028 | 0.141 | 0.031 | 0.008 | -0.063 | 0.096
11 | PGLS (UniProt O95336) | 0.177 | 0.09 | 0.061 | 0.231 | 0.016 | 0.017 | 0.019 | 0.03 | -0.087 | -0.163 | 0.068 | 0.011 | 0 | 0.206 | 0.033 | -0.084 | 0.008 | 0.004 | -0.031 | -0.14
12 | PLK1 (UniProt P53350) | 0.059 | -0.108 | -0.347 (active) | -0.268 | 0.006 | 0.097 | -0.034 | -0.003 | -0.023 | 0.003 | -0.024 | 0.013 | -0.179 | 0.168 | 0.043 | -0.088 | 0.003 | 0.03 | -0.019 | -0.055
13 | PCF11 (UniProt O94913) | -0.018 | -0.12 | 0.002 | 0.041 | 0.078 | 0.036 | -0.021 | 0.009 | 0.042 | 0.002 | -0.017 | -0.014 | -0.018 | 0.058 | 0.005 | -0.086 | -0.004 | -0.031 | -0.021 | -0.017
14 | PTPN23 (UniProt Q9H3S7) | -0.004 | -0.035 | -0.03 | -0.018 | 0.016 | 0.031 | -0.018 | 0.012 | -0.017 | 0.005 | 0.003 | -0.028 | -0.014 | 0.005 | -0.023 | -0.031 | 0.013 | 0.016 | -0.032 | 0.023
15 | PGGT1B (UniProt P53609) | 0.032 | 0.036 | -0.068 | 0.022 | -0.117 | -0.039 | 0.454 (active) | -0.011 | -0.032 | -0.021 | 0.013 | -0.012 | 0.01 | 0.013 | -0.019 | -0.158 | 0.083 | 0.047 | 0.076 | -0.074
16 | PTPN7 isoform 3 (UniProt P35236) | -0.082 | -0.138 | 0.057 | 0.017 | 0.038 | -0.051 | 0.122 | 0.021 | -0.023 | -0.025 | -0.025 | -0.04 | 0.043 | -0.028 | -0.006 | 0.056 | 0 | 0.007 | 0.036 | 0.115
